# A selection: hits, their analogues and other compounds. The true share with any hit is near 5.7%.
# VP16 counter = VP16 counterscreen qHTS for inhibitors of ROR gamma transcriptional activity; actives 3.5% (n = 310,000); Drosophila S2 Gal4-VP16 UAS-luciferase, luminescence, 20 h; Potency, µM (titrated, usually from 53.6 µM), for inactives: at the highest dose activity, negative = inhibition, most hits filed as inhibitors;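 further: Gal4-VP16 expression switched on by copper sulfate through the metallothionein promoter; nearly all actives have a fitted effect of over 50% in size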
# NPSR antag = qHTS Assay for Antagonists of the Neuropeptide S Receptor: cAMP Signal Transduction. AID 1461, 2008. actives 1% (n = 220,000). CHO-NPSR cells, cAMP TR-FRET, antagonist mode. Q6W5P4. Potency, µM (titrated, usually from 38.3 µM), for inactives: at the highest dose activity change, negative = inhibition, usual class: inhibitors; further: nearly all actives have a fitted effect of over 50% in size
# RORgamma inh = qHTS for inhibitors of ROR gamma transcriptional activity; Nuclear receptor ROR-gamma (Mus musculus), P51450; actives 5.4% (n = 310,000); Potency, µM (titrated, usually from 53.6 µM), for the others: at the highest dose activity change, negative = inhibition, usual class: inhibitors; Drosophila S2 Gal4-RORgamma UAS-luciferase reporter, 20 h; further: nearly all actives have a fitted effect of over 60% in size
#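 Using a luciferase readout, inhibitors were identified by reduced reporter activity in Drosophila cells coexpressing a copper-inducible Gal4–ROR gamma fusion and UAS-driven Photinus luciferase, incubated 20 hr after 700 uM copper sulfate.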
# B2AR arrestin = qHTS assay of beta-arrestin-biased ligands of beta2-adrenergic receptor. beta-arrestin recruitment to beta2AR, cell-based reporter. Potency, µM (titrated, usually from 46.1 µM), inactives show at the top dose activation, usual class: activators. Beta-2 adrenergic receptor (Homo sapiens), P07550. actives 0.02% (n = 330,000);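 further: 0% = DMSO controls and full agonism = EC100 isoproterenol or metaproterenol; nearly all actives have a fitted effect of over 65% in size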
# Target sequence (P07550 whole entry, looked up): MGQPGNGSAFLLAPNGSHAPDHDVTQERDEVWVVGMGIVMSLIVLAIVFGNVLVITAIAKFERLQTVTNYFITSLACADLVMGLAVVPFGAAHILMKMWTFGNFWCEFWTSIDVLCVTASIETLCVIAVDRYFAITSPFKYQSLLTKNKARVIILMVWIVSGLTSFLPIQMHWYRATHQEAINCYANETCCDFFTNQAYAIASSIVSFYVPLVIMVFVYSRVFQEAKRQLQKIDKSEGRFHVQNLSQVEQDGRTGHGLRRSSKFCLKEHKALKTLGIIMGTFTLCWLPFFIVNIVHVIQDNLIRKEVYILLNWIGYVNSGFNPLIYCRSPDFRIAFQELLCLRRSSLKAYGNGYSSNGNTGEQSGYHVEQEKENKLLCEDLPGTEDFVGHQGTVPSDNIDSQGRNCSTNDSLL
# Active calls of the source: *; u = inconclusive; x = no result given; [ ] = dose if it differs, or a comment. The call rests on the fitted dose curve; in most records, active means well fitted curve in the direction sought with a large enough effect; inconclusive means small, poorly fitted or top-dose-only effect, or another doubt; inactive means no such curve, though single readings can be large; an effect the other way counts as inactive or inconclusive. Unless noted, on the % scale 0 is the no-effect control and ±100 the full control effect; potency means the concentration at half of the fitted maximal effect.
SMILES,VP16 counter,NPSR antag,RORgamma inh,B2AR arrestin
CCOC(=O)c1nnc(-c2ccc(C)cc2)nc1Oc1ccc(Cl)cc1Cl,u,u,-27%,0%
Cc1cccc(NC(=S)NCCC(c2ccccc2)c2ccccc2)c1,7.1µM*,-22%,4µM*,5%
Cc1cccc(C(=O)NNC(=O)c2ccc(Cl)cc2)c1O,-66%,-5%[46.1 µM],u,0%
Fc1ccccc1/C=N/n1cc(-c2ccccc2)[nH]c1=S,8.9µM*,u,1.4µM*,u
CC(=O)NCCNC(=O)c1ccc(Cn2c(=O)[nH]c3ccsc3c2=O)cc1,-13%,x,14%,0%
CC1(C)CC2(CC(c3ccccc3)c3ccc(O)cc3O2)NC(=S)N1 (stereo not given),-9%,-4%,11µM*,-1%
COc1ccc(S(=O)(=O)Nc2noc3ccccc23)cc1,-20%,x,3%,0%
COC(=O)c1sc(NC(=S)NC(=O)c2cccc(C)c2)nc1C,u,-26%,4µM*,0%
C/C(CC(=O)Nc1cccc(Cl)c1Cl)=N\NC(=O)c1ccccc1Br,u,8%,u,0%
S=c1nc[nH]c2c1sc1nc(-c3ccccc3)c3c(c12)CCCC3,10µM*,-9%[46.1 µM],16µM*,1%
COC(=O)C1=C(C)N(Cc2ccccc2)C(=O)N[C@H]1c1ccccc1,-6%,-2%,6%,-1%
C=CCOC(=O)/C=C/NC(=O)/C=C/C=C/CCCCCCCC(C)O (stereo not given),0%[10 µM],x,-6%[10 µM],x
C/C(CC(=O)Nc1ccc(C)c(Cl)c1)=N\NC(=O)c1ccncc1,22%,12%,u,0%
Cc1cccc(NC(=O)CN(c2ccc(F)cc2)S(C)(=O)=O)c1,5µM*,u,5.6µM*,0%
Cc1cccc(NC(=S)N2CCCCCC2)c1,u,-2%,u,-1%
COc1ccc(-c2nn(-c3ccccc3)cc2C(=O)OCC(=O)c2ccc(C)c([N+](=O)[O-])c2)cc1,18µM*,22%,u,-1%
C/C(=N\NC(=O)c1ccccc1Cl)c1ccccn1,2.8µM*,x,1.3µM*,9%
CCN(CC)CCCn1c(=S)[nH]c2ccccc2c1=O,-3%,-23%[46.1 µM],u,0%
Cc1ccc2nc(-c3cccc(NC(=O)c4ccco4)c3)[nH]c2c1,u,-11%[46.1 µM],14%,0%
CCOC(=O)[C@@H]1[C@H]2COc3cc(OC)ccc3[C@@H]2N2C(=O)N(c3ccc(Cl)cc3)C(=O)[C@@]12C,u,x,8.9µM*,1%
COc1ccc(Cl)cc1NC(=S)NC1CCCC1,7.1µM*,x,10µM*,-4%
COc1ccc(-c2nc(=S)[nH][nH]2)cc1OC,-6%,6%,-37%,0%
CCOC(=O)c1[nH]nc(-c2cc(CC)c(O)cc2O)c1-c1cscn1,13µM*,-27%[46.1 µM],u,0%
CCc1ccn2cc(-c3cc(-c4ccccc4)no3)nc2c1,-12%,25%[7.67 µM],2%,0%
CCC(C)NC(=O)CSc1nnc(-c2cc(-c3ccc(C)cc3)nc3ccccc23)n1N (stereo not given),11%,8%[46.1 µM],40%,0%
SMILES,VP16 counter,NPSR antag,RORgamma inh,B2AR arrestin
COC(=O)NC(c1cccc(C)c1)[C@]1(C(C)=O)CCCC1=O (stereo not given in full),-7%[10 µM],x,7%[10 µM],x
S=c1[nH]nc(-c2ccccc2Cl)n1Cc1ccccc1,u,-28%,2.8µM*,0%
CCCCn1c(=S)[nH]c2c(oc3ccc(Cl)cc32)c1=O,u,-57%,1.1µM*,-2%
O=C(N/N=C/c1cc(Br)ccc1O)c1ccccc1Cl,2.5µM*,-39%,0.56µM*,-1%
CCN1C=CC(=C2C(=O)c3ccccc3C2=O)C=C1,0.32µM*,-9%[46.1 µM],u,0%
Cc1cc(-c2ccccc2)nc(N/N=C/c2ccc([N+](=O)[O-])cc2)n1,-23%,-9%,-30%,-1%
CN1/C(=C\C=O)C(C)(C)c2ccccc21,-9%,9%,u,0%
Cc1ccc(Nc2nc(-c3c(C)nc4ncccn34)cs2)cc1,-6%,4%[46.1 µM],u,0%
CC[C@H](C)[C@H](NC(=O)[C@H](CCC(=O)O)NC(=O)[C@@H](N)CO)C(=O)N[C@@H](CCC(N)=O)C(=O)N[C@@H](CC(C)C)C(=O)N[C@@H](CCSC)C(=O)N[C@@H](Cc1cnc[nH]1)C(=O)N[C@@H](CC(N)=O)C(=O)N[C@@H](CC(C)C)C(=O)NCC(=O)N[C@@H](CCCCN)C(=O)N[C@@H](Cc1cnc[nH]1)C(=O)N[C@@H](CC(C)C)C(=O)N[C@@H](C)C(=O)N[C@@H](CO)C(=O)N[C@H](C(=O)N[C@@H](CCC(=O)O)C(=O)N[C@@H](CCCNC(=N)N)C(=O)N[C@@H](CCSC)C(=O)N[C@@H](CCC(N)=O)C(=O)N[C@@H](Cc1c[nH]c2ccccc12)C(=O)N[C@@H](CC(C)C)C(=O)N[C@@H](CCCNC(=N)N)C(=O)N[C@@H](CCCCN)C(=O)N[C@@H](CCCCN)C(=O)N[C@@H](CC(C)C)C(=O)N[C@@H](CCC(N)=O)C(=O)N[C@@H](CC(=O)O)C(=O)N[C@H](C(=O)N[C@@H](Cc1cnc[nH]1)C(=O)N[C@@H](CC(N)=O)C(=O)N[C@@H](Cc1ccccc1)C(=O)O)C(C)C)C(C)C,5%,x,-14%,x

# Assay outcomes deposited in PubChem BioAssay by National Center for Advancing Translational Sciences (NCATS).
